Screens deposited in PubChem by several laboratories.
GALR2 antag = GALR2 (human) receptor antagonism. O43603. GALR2-expressing cells, antagonist mode. inhibition, % at 4 µM. 140,000 compounds, 0.39% hits. AID 828; in the data active means inhibition above about 27%;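 further: cells stimulated with galanin 1-16 at roughly its EC80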
Target sequence (O43603 whole entry, looked up): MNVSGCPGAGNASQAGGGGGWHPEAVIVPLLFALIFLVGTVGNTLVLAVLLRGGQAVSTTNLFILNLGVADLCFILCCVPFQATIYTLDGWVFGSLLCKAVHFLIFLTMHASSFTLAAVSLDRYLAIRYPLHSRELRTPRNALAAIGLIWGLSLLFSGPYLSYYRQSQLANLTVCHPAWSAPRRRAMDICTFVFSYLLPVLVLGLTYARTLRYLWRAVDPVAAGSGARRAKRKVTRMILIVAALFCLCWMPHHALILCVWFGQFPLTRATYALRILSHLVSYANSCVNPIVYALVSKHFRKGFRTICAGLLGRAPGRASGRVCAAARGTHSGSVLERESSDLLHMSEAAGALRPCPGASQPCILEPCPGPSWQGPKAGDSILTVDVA
S1P2 antag = blocks the human S1P2 receptor. cell-based S1P2 antagonist assay, inhibition at 5 uM. O95136. inhibition, % at 5 µM. 97,000 compounds, 0.21% hits. AID 736; in the data active means inhibition above about 45%;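 further: CRE beta-lactamase reporter cells expressing human S1P2 stimulated with S1P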
Target sequence (O95136 whole entry, looked up): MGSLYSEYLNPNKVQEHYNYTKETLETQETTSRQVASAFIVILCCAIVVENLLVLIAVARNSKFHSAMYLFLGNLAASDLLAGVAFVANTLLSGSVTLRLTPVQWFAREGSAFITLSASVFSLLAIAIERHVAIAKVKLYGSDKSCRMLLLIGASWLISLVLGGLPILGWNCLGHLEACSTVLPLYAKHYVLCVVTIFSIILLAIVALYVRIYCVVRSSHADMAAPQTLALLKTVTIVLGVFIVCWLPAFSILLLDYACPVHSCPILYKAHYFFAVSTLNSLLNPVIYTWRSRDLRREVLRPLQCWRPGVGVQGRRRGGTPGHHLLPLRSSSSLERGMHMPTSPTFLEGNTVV
S1P2 ag = activates the human S1P2 receptor; activation, % at 4.5 µM; S1P2-expressing cell line, agonist reporter read-out; O95136; AID 729; 97,000 compounds, 0.46% hits; in the data active means activation above about 16%
Phagocyt inh = blocks phagocytosis by macrophages. J774A.1 macrophage IgG-bead phagocytosis, imaging. inhibition, % at 5 µM. 110,000 compounds, 0.07% hits. AID 1029;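 active means inhibition above the mean of the plate negative controls plus 5 SD, cut at about 13% in these data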;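 further: phagocytic index as fraction of beads internalized from green versus red external bead signal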
GALR2 ag = agonists of human galanin receptor 2 (GALR2); GALR2-expressing cells, agonist activation read-out; 140,000 compounds, 0.48% hits; activation, % (test concentration not listed); in the data active means activation above about 5%, passing the limit was not always enough
Each line names hits and unclear results; the compound was inactive in the other large screens; [ ] = remark or other dose. The list is not random: actives were taken first. Their share in the collection is about 1.3%.

COc1ccc(Nc2nc(N)nc(CSc3nnc(C)s3)n2)cc1	none (no result: Phagocyt inh)
CCCCC(CC)Cn1c2nc3ccccc3nc2c2c(=N)oc(C)nc21 (configuration not stated)	none
O=C(Nc1ccc(-c2nc3ccccc3o2)c(O)c1)c1cc(-n2cnnc2)ccc1Cl	none
COc1cccc(N2CCN(c3ncnc4c3cnn4-c3ccc(C)cc3C)CC2)c1	S1P2 antag 66.3
COc1ccc2c(c1)c1nnc(SCC(=O)N3C(C)CCCC3C)nc1n2C (configuration not stated)	S1P2 ag 19 (no result: Phagocyt inh)
CCn1c(COc2ccc3c(c2)OCO3)nnc1SCC(=O)c1ccc(Cl)cc1	none
Cc1ccsc1/C=N/NS(=O)(=O)c1ccc([N+](=O)[O-])cc1	none (no result: S1P2 antag, S1P2 ag)
O=C(O)c1cccc2cccnc12	none
CCCOC(=O)c1[nH]c2c(c1C)C(=O)CC(c1ccc(OC)c(OC)c1)C2 (configuration not stated)	GALR2 ag 5.2 (no result: S1P2 antag, S1P2 ag)
Cc1cc(SCC#N)n2nc(C)c(-c3ccccc3)c2n1	S1P2 ag 16.3
Cc1cc2occ(CC(=O)OCC(=O)Nc3sc4c(c3C#N)CCC(C)C4)c2cc1C (configuration not stated)	none (no result: S1P2 antag, S1P2 ag)
Cc1cc(C)n2nc(SCc3cc(=O)n4ccccc4n3)nc2n1	S1P2 ag 20 (no result: Phagocyt inh)
Cc1c(NC(=O)c2cc(-n3cnnc3)ccc2Cl)cccc1-c1nc2ccccc2o1	S1P2 antag 56 (no result: Phagocyt inh)
CSc1cc(-c2ccccc2)n(Cc2c(Cl)cccc2Cl)c(=O)c1C#N	none
CCSc1nnc([C@H](Cc2ccccc2)NC(=O)OC(C)(C)C)o1	none
Cc1ccc(S(=O)(=O)C2C(=O)N(C)C3(C)CC2c2ccccc2O3)cc1 (configuration not stated)	none (no result: S1P2 antag, S1P2 ag)
O=C(Nc1ccc(-c2nc3ncccc3o2)cc1)c1ccc(Br)o1	S1P2 antag 53.8 (no result: Phagocyt inh)
CCOC(=O)c1c(-c2ccc(F)cc2)csc1NC(=O)c1c(-c2ccccc2)noc1C	Phagocyt inh 129.4[artifact] (no result: S1P2 antag, S1P2 ag)
COCCn1c(=NC(C)=O)sc2cc([N+](=O)[O-])ccc21	GALR2 ag 6.2 (no result: S1P2 antag, S1P2 ag)
CCCN(CC1CC1)c1nc(N)c(C#N)c(CC#N)c1C#N	S1P2 ag 16
O=C(CSc1ccccc1)Nc1ccc(N2CCN(c3ccccc3)CC2)c(F)c1	none (no result: Phagocyt inh)
Cc1cc(C)n(-c2nc(Nc3ccccc3C(F)(F)F)nc(-n3nc(C)cc3C)n2)n1	S1P2 antag 59 (no result: Phagocyt inh)
Cc1cc(C)n(-c2nc(NCCO)c3c4c(sc3n2)CCCC4)n1	GALR2 ag 8.1
Cc1cc(C)n(-c2nc(NCC(C)O)c3c4c(sc3n2)COC(C)(C)C4)n1 (configuration not stated)	none
CC1(C)c2ccccc2N2CCC(=O)NC21/C=C/c1ccco1 (configuration not stated)	GALR2 ag 6.1
N#Cc1c(N)n(C2CCCCC2)c2nc3ccccc3nc12	S1P2 ag 22, GALR2 ag 17
COc1ccc(CCN2CC(C#N)=C3c4cc(OC)c(OC)cc4CCN3C2)cc1OC	S1P2 ag 24.3
CC(C)c1c(C#N)c(N)nc(SCC(=O)c2cc3ccccc3oc2=O)c1C#N	none (no result: S1P2 antag, S1P2 ag)
O=C(Nc1ccccc1)OC1CCS(=O)(=O)C1 (configuration not stated)	none (no result: S1P2 antag, S1P2 ag)
Cc1sc2nc(SCc3nc4ccccc4[nH]3)n(Cc3ccco3)c(=O)c2c1C	S1P2 ag 17
c1ccc2c(c1)[nH]c1c(N3CCSCC3)ncnc12	GALR2 antag 32.0, S1P2 antag 48.4 (no result: Phagocyt inh)
CNS(=O)(=O)c1ccc(Cl)nc1	none (no result: S1P2 antag, S1P2 ag)
COc1cc2c(cc1OC)C1=C(C#N)CN(C3CCCCC3)CN1CC2	S1P2 ag 20.0
Cc1ccc(S(=O)(=O)N/N=C/c2cc(Br)c(C)o2)cc1	S1P2 ag 27
Cc1ccccc1-n1c(SCc2cc(=O)n3ccccc3n2)nc2[nH]ncc2c1=O	S1P2 ag 24
Cc1cc(SCC(=O)c2cccs2)n2nc(C)c(-c3ccccc3)c2n1	none (no result: S1P2 antag, S1P2 ag)
CC1(C)CC(CC(=O)NC(=S)Nc2ccc([N+](=O)[O-])cc2)C(=O)O1 (configuration not stated)	none (no result: Phagocyt inh)
Cc1cc(C(=O)CN2C(=O)NC(C)(c3cccc(Br)c3)C2=O)c(C)n1Cc1ccco1 (configuration not stated)	S1P2 ag 36
N#Cc1cccc(NC(=O)Cn2c3[n+](c4ccc(C(F)(F)F)cc42)CCCCC3)c1	none (no result: S1P2 antag, S1P2 ag)
CCn1c(/C=C/c2c(C)[nH]c3ccccc23)nc2ccccc2c1=O	GALR2 ag 7.3 (no result: S1P2 antag, S1P2 ag)
O=C(COc1ccc(Cl)cc1Cl)NC(=O)N1CCCCC1	none
Nn1c(SCc2cccc(C(F)(F)F)c2)nnc1-c1ccco1	none
COc1cc(OC)c(-c2nnc(-c3ccc(OC)c(OC)c3OC)o2)cc1OC	S1P2 ag 16.2
COc1ccc(NC(=O)COC(=O)c2cc(OC)c(OC)cc2NC(=O)c2ccco2)cc1OC	S1P2 ag 17.5
Cc1nn(-c2ccccc2)c(Cl)c1/C=N/Nc1nc2ccccc2[nH]1	GALR2 ag 5.5 (no result: S1P2 antag, S1P2 ag)
COCCCN(C(=S)Nc1cc(C)cc(C)c1)C(C)c1ccncc1 (configuration not stated)	none (no result: S1P2 antag, S1P2 ag)
COC(=O)/C=C/C(=O)Nc1cccc(C(F)(F)F)c1	none (no result: S1P2 antag, S1P2 ag)
CCC(=O)Nc1c(C#N)c2nc3ccccc3nc2n1C1CCCCC1	none
O=C(Nc1nc2ccccc2s1)c1cc2c(s1)-c1ccccc1OC2	S1P2 ag 39.6
CSC(=NC#N)N1CCN(c2ccc(Cl)cc2)CC1	none (no result: Phagocyt inh)
Cc1cc(-n2c(=O)c(C#N)cc3c(=O)n4ccccc4nc32)no1	GALR2 ag 31 (no result: S1P2 antag, S1P2 ag)
CC(C)c1ccc2[nH]c(O)c(N=NC(=O)c3ccc(CSc4nncn4C)cc3)c2c1	GALR2 ag 5.1 (no result: S1P2 antag, S1P2 ag)
CCCOC1(NC(=O)c2ccccc2)C(C)=CC(=O)C=C1C	none (no result: Phagocyt inh)
Cc1cc(C(=O)COC(=O)c2ccccc2O)c(C)n1Cc1cccs1	none
Cc1cc(C)n(-c2nc(NCC(C)O)c3c4c(sc3n2)CCCC4)n1 (configuration not stated)	GALR2 ag 8.8
CC(=O)C1=C(O)C(=O)N(CC#N)C1c1cccs1 (configuration not stated)	S1P2 ag 36.5
O=C(C1=C(O)C(=O)N(Cc2ccco2)C1c1cccs1)c1cccs1 (configuration not stated)	none (no result: S1P2 antag, S1P2 ag)
O=C(Nc1cccc2c1CCCC2)c1ccncc1	none (no result: Phagocyt inh)
C=CCn1c(=O)c(C#N)cc2c(=O)n3ccccc3nc21	S1P2 ag 60, GALR2 ag 21
S=C(NCc1ccccn1)Nc1ccc(Cl)c(Cl)c1	S1P2 antag 46.6
CCOC(=O)N1CCN(C(=O)c2ccc(NC(C)=O)cc2)CC1	none (no result: Phagocyt inh)
O=C(CSCCO)Nc1cccc2ccccc12	none
CN(Cc1cn(-c2ccccc2)nc1-c1ccc(Cl)cc1)C(=O)CCC(=O)O	none (no result: S1P2 antag, S1P2 ag)
Cc1ccc(SCC(=O)Nc2ccc(N3CCN(C)CC3)c(F)c2)cc1	GALR2 ag 7.8
COc1cc2c(cc1OC)/C(=C/C#N)NC(C)(C)C2	S1P2 ag 26
N#CCCS(=O)(=O)c1nnnn1-c1ccccc1	GALR2 antag 58.5, S1P2 antag 63.5
CN(C)S(=O)(=O)c1cccc(CSc2cccc[n+]2[O-])c1	none
N#CCN1CCN(CC(=O)Nc2cccc3ccccc23)CC1	S1P2 ag 759.6 (no result: Phagocyt inh)
CCOC(=O)C1=C(O)/C(=C/c2cc(OC)c(OC)c(OC)c2)SC1=Nc1ccc(OC)cc1	S1P2 ag 37 (no result: Phagocyt inh)
O=C(Nc1nccs1)c1cc2c(s1)-c1ccccc1OC2	none
